Measurements: PubChem BioAssay (NCATS)
Results filed as inconclusive are left out. Activity calls are given as the source filed them. Unless noted, the call rests on the fitted dose curve; in most records, active means well fitted curve in the direction sought with a large enough effect; inconclusive means small, poorly fitted or top-dose-only effect, or another doubt; inactive means no such curve, though single readings can be large; an effect the other way counts as inactive or inconclusive.

Columns and labels:
[1] = AP1 Signaling Pathway (AID 357; active means well fitted curve in either direction with a large enough effect, not every such curve was filed as active;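 further: ME-180 reporter cells stimulated with EGF at its EC50 level; on the % scale 0 is the no-effect control and ±100 the full control effect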); details: ME-180 AP-1-bla reporter, EGF-induced, beta-lactamase ratio, 5 h; at 38 µM (top of the series)
Outline: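 Modulation of EGF-driven AP-1 transcription was assessed with a beta-lactamase reporter in ME-180 cells. Compound and EC50 EGF were co-incubated 5 hours at 37 °C before 2.5-hour CCF4 loading at room temperature and dual-emission reading.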

[2] = NFAT Signaling Pathway (AID 444; active means well fitted curve in either direction with a large enough effect, not every such curve was filed as active;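 further: carbachol stimulus at about its EC50 of 1 µM final; on the % scale 0 is the no-effect control and ±100 the full control effect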); details: Jurkat NFAT-bla M1, carbachol, beta-lactamase ratio, 5 h; at 38 µM (top of the series)
Outline: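 Read-out: CCF4 FRET ratio (460 nm/530 nm) after 1 h RT dye loading, used for %activity and AC50 from titration series. Cells: Jurkat NFAT-β-lactamase/M1 line, treated with compound plus 1 uM carbachol for 5 h, 37 °C.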

[3] = Stat Signaling Pathway (AID 446; active means well fitted curve in either direction with a large enough effect, not every such curve was filed as active;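 further: ME-180 cervical cancer cells given 40 pM IL-6 alongside compound; SIE-controlled beta-lactamase reporter measured as 460/530 nm FRET emission ratio; on the % scale 0 is the no-effect control and ±100 the full control effect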); details: ME-180 (cervical carcinoma) SIE beta-lactamase reporter, IL-6 stimulated, 5 h; at 38 µM (top of the series)
Outline: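 FRET read-out (405 nm excitation, 460/530 nm emission) of a beta-lactamase reporter under a STAT-inducible element in ME-180 cervical carcinoma cells. Cells with compound receive 40 pM IL-6 for 5 h. Values are normalised to AC90 stimulation and AC90 JAK-inhibitor controls.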

[4] = target: Glucocorticoid receptor (Homo sapiens) (UniProt P04150); assay: GR-GFP Redistribution (AID 450;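 active means compounds whose dose series gives a full or clear partial fitted curve of increased nuclear translocation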; further: potency means the concentration at half of the fitted maximal effect); details: U2OS GR-GFP nuclear translocation, laser cytometry, 2 h
Sequence of Glucocorticoid receptor (Homo sapiens) (P04150 whole entry, looked up, the tested form may be a part): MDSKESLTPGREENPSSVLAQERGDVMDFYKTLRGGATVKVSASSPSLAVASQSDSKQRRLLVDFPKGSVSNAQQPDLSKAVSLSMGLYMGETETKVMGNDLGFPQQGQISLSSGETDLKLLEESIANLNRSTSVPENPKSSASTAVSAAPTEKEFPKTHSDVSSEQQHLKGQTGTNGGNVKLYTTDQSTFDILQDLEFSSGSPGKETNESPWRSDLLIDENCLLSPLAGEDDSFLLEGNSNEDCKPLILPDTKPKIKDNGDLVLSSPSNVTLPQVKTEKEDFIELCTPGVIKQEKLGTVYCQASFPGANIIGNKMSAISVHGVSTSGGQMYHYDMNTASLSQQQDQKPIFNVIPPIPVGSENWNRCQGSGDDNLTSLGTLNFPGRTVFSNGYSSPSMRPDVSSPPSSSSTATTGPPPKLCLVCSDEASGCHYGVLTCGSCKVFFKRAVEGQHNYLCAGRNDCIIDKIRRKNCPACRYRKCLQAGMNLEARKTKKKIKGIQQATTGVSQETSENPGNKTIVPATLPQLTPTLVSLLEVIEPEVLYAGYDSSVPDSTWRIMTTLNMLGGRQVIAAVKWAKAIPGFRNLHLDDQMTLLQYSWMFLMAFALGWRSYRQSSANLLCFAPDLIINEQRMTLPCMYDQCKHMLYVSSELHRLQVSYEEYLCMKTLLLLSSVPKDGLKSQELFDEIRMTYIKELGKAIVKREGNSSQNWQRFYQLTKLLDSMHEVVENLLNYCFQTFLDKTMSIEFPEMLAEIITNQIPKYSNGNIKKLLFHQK

[5] = target: Glucocorticoid receptor (Homo sapiens) (UniProt P04150); assay: GR-EFC Redistribution (AID 451; calls by dose curve; further: potency means the concentration at half of the fitted maximal effect); details: CHO-K1 GR-EFC translocation, beta-gal luminescence, 2 h
Outline: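 Translocation of GR-ED fusion to nuclear EA restores b-gal, read by luminescence after 1 h room-temperature detection. Engineered CHO-K1 biosensor cells, 1,000/well, exposed 2 h at 37 C to titrations up to 46 uM final.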

[6] = target: Mitogen-activated protein kinase 10 (Mus musculus) (UniProt Q61831); assay: JNK3 AlphaScreen Assay (AID 530; active means well fitted curve in either direction with a large enough effect, not every such curve was filed as active;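 further: kinase came from lysate of stimulated human HepG2 cells; signal reports phosphorylation of biotinylated GST-cJun 1-79 at Ser73 with 10 µM ATP; on the % scale 0 is the no-effect control and ±100 the full control effect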)
Outline: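 Kinase buffer: 20 mM Tris-HCl pH 7.6, 10 mM MgCl2, 1 mM DTT, 0.1 mM Na3VO4, 0.01% Tween-20; ATP 10 uM. Substrate biotin-GST-cJun(1-79), enzyme from activated HepG2 lysates. Detection by Ser73 phospho-antibody AlphaScreen.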

[7] = target: 3',5'-cyclic-AMP phosphodiesterase 4B (Homo sapiens) (UniProt Q07343); assay: qHTS Assay for Inhibitors of PDE-IV (AID 607; active means well fitted activation curve with a large enough effect in the main read-out, with a control signal flat, not every such curve was filed as active; further: % of control where 0% means no effect)
Sequence of 3',5'-cyclic-AMP phosphodiesterase 4B (Homo sapiens) (Q07343 whole entry, looked up): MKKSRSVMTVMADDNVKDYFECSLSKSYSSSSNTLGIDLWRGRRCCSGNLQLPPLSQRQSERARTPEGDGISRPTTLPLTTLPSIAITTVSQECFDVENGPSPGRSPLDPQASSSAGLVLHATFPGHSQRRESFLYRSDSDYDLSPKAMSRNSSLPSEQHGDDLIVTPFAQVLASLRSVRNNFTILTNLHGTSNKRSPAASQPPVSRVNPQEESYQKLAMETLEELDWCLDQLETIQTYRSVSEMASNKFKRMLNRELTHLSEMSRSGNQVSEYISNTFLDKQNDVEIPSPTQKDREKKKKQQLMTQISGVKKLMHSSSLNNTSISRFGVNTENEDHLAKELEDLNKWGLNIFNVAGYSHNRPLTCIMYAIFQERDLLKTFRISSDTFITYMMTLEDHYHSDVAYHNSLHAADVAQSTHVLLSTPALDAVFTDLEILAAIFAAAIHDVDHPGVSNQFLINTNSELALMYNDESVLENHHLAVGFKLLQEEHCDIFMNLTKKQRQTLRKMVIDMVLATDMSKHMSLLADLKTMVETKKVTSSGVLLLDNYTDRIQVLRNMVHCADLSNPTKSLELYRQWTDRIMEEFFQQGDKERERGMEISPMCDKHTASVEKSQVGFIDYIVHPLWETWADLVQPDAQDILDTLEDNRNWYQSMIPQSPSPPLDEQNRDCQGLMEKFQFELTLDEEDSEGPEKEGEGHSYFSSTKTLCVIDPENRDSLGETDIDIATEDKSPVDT
Outline: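 Cell-based read-out of cAMP via a modified cyclic nucleotide-gated channel and membrane potential dye (535/590 nm) in HEK293 cells expressing PDE4 endogenously. Compounds tested up to 22.9 uM final; 100 uM RO 20-1724 reference.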

[8] = target: Guanine nucleotide-binding protein G(i) subunit alpha-1 (Homo sapiens) (UniProt P63096); assay: qHTS Assay for Inhibitors of RGS12 GoLoco Motif Activity (Green Fluorophore) (AID 879);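 further: 0% = labeled peptide with Gαi1 and full inhibition = labeled peptide alone without protein; negative values mean loss of peptide binding seen as reduced polarization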
Outline: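 A drop in FITC polarization marked displacement of the FITC-tagged RGS12 GoLoco peptide (10 nM) from Gαi1 (50 nM). Compounds were incubated 10 min at room temperature in Tris pH 7.5 buffer containing 150 mM NaCl, 0.1 mM GDP and 0.05% NP40; unlabeled peptide titration served as control.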

[9] = target: Pyruvate kinase PKM (Homo sapiens) (UniProt P14618); assay: qHTS Assay for Activators of Human Muscle Pyruvate Kinase (AID 954; active means well fitted curve in the direction sought with a large enough effect, not every such curve was filed as active;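 further: 0% = uninhibited enzyme and -100% = no enzyme or full thiadiazolimine inhibition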)
Outline: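 ATP production by PKM2 detected via luciferase luminescence after 1 h room-temperature reaction (0.1 nM enzyme, PEP at Km 0.5 mM, ADP 0.1 mM, pH 7.2 imidazole buffer). Inhibition scaled to no-enzyme control; activation referenced to 0.3 nM enzyme wells.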

[10] = target: Alpha-galactosidase A (Homo sapiens) (UniProt P06280); assay: Counterscreen for Glucocerebrosidase Inhibitors: qHTS Assay for Human alpha-Galactosidase at pH 4.5 (AID 992); further: 0% is about no effect
Outline: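 Fluorogenic 1536-well qHTS at pH 4.5 (citrate, Tween-20): 2 nM enzyme, 80 uM 4-MU-alpha-galactoside, 20 min room temperature, NaOH/glycine stop. Titration 0.7 nM to 77 uM, data normalized to no-enzyme and full-activity controls, Hill-fitted AC50.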

[11] = target: alpha-glucosidase (Oryza sativa, rice) (UniProt Q653V4); assay: Counterscreen for Glucocerebrosidase Inhibitors: qHTS Assay for Rice alpha-Glucosidase at pH 5.0 (AID 997);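 further: 0% = full activity with enzyme and -100% = basal without enzyme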
Outline: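 Endpoint fluorogenic assay at pH 5.0: compounds (0.7 nM to 77 uM) titrated against 4 nM rice enzyme and 400 uM 4-MU-alpha-glucoside for 20 min at room temperature; NaOH/glycine stop, read ex 365/em 440 nm, Hill-fitted AC50.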

[12] = Validation of Assay for Modulators of Lamin A Splicing (AID 1459; active means well fitted curve in the direction sought with a large enough effect in the signal ratio; the % refers to the signal ratio;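 further: cells exposed to compound for two days before reading; 0% is about no effect; ratio rise marks activators and ratio drop marks inhibitors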)
Outline: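 Splicing correction is reported by an EGFP-containing lamin A minigene in stably transfected S3 HeLa cells, while DsRed2 controls for viability and nonspecific signal. Cells are exposed to compounds for 48 hrs before the GFP over RFP ratio is taken.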

[13] = target: DNA repair nuclease/redox regulator APEX1 (Homo sapiens) (UniProt P27695); assay: qHTS Validation Assay for Inhibitors of the Human Apurinic/apyrimidinic Endonuclease 1 (APE1) (AID 1705)
Outline: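 Endonuclease activity of human APE1 is followed as dequenching when the enzyme incises a tetrahydrofuran abasic site in a short duplex labelled 5'-TAMRA/3'-BHQ-2 (50 nM final), after 15 min enzyme–compound preincubation at room temperature.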

[14] = target: Endonuclease 4 (Escherichia coli (strain K12)) (UniProt P0A6C1); assay: Counterscreen for APE1 Inhibitors: qHTS Validation Assay for Inhibitors of Endonuclease IV (AID 1708); further: on the % scale 0 is the no-effect control and ±100 the full control effect
Outline: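 The reaction buffer contained 50 mM Tris-HCl pH 7.5, 50 mM NaCl, 2 mM MgCl2, 1 mM DTT and 0.01% Tween-20. Incision of a 50 nM fluorophore/quencher THF substrate by 2 nM enzyme was measured kinetically.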

[15] = qHTS for differential inhibitors of proliferation of Plasmodium falciparum line 7G8 (AID 1815);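 further: parasite growth measured after three days of incubation; plate controls were vehicle wells for no effect and reference inhibitor wells for full effect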
[16] = qHTS for differential inhibitors of proliferation of Plasmodium falciparum line GB4 (AID 1816); details: Potency: Plasmodium falciparum GB4 proliferation inhibition;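 further: parasite growth measured after 72 h incubation; 0% = vehicle DMSO and -100% = reference inhibitor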
[17] = qHTS for differential inhibitors of proliferation of Plasmodium falciparum line 3D7 (AID 1876);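 further: parasite growth measured after three days of culture; 0% = vehicle wells and -100% = reference inhibitor wells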
[18] = qHTS for differential inhibitors of proliferation of Plasmodium falciparum line D10 (AID 1877);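 further: parasites grown with compound for 72 h before DNA staining; plate controls were vehicle wells for no effect and reference inhibitor wells for full effect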
[19] = qHTS for differential inhibitors of proliferation of Plasmodium falciparum line Dd2 (AID 1882); details: Potency: Plasmodium falciparum Dd2 proliferation inhibition;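 further: compound exposure of 72 h on infected erythrocytes; plate controls were DMSO vehicle for no effect and 0.29 µM artemisinin for full effect; nearly all actives have a fitted effect of over 65% in size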
Outline: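 RBC culture, 0.3% parasitemia / 2.5% Hct final; cpd added by pin tool in DMSO; 72 h, 37 C, 5% CO2; lysis buffer + SYBR Green I, o/n RT dark; FI 485/535; norm. to artemisinin 0.29 uM and DMSO.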

[20] = qHTS for differential inhibitors of proliferation of Plasmodium falciparum line W2 (AID 1883); details: Potency: Plasmodium falciparum W2 proliferation inhibition;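 further: parasites grown with compound for 72 h before lysis and staining; 0% = vehicle wells and -100% = control inhibitor wells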
[21] = qHTS for differential inhibitors of proliferation of Plasmodium falciparum line HB3 (AID 1886); details: Potency: Plasmodium falciparum HB3 proliferation inhibition;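 further: parasites grown with compound for 72 h before SYBR Green readout; plate controls were vehicle for no effect and reference inhibitor for full effect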
[22] = qHTS Assay for Modulators of Human Peripheral Myelin Protein 22 (PMP22) Expression/Activity (AID 1967; active means well fitted curve in the direction sought with a large enough effect in the signal ratio; the % refers to the signal ratio;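 further: 0% = untreated cells and 100% end not stated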)
Outline: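 Quantitative HTS in a mouse Schwann cell line expressing dual click beetle luciferases: Pmp22 promoter (green) and control EF-alpha promoter (red). After 24h treatment, corrected green/red signal ratio gave %Activity relative to untreated cells.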

[23] = target: Ferritin light chain (Equus caballus) (UniProt P02791); assay: qHTS Validation Assay for Identification of Novel General Anesthetics (AID 2323); further: on the % scale 0 is the no-effect control and ±100 the full control effect
Sequence of Ferritin light chain (Equus caballus) (P02791 2-175 limits assumed): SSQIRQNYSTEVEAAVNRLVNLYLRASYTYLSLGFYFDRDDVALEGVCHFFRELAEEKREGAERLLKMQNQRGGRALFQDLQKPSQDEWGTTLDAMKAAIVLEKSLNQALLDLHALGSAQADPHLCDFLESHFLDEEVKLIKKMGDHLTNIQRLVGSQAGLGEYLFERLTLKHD
Outline: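 Apoferritin from horse spleen (10 uM) was mixed with 1-aminoanthracene at 50% saturation in PBS, then compounds were added. After 10 min at room temperature, fluorescence was read (ex 380 nm, em 535 nm) and normalized to free-probe and complex controls.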

[24] = target: ATP-dependent DNA helicase Q1 (Homo sapiens) (UniProt P46063); assay: qHTS Validation Assay for Inhibitors of RecQ-Like Dna Helicase 1 (RECQ1) (AID 2353);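 further: plate controls were DMSO vehicle for no effect and enzyme-free control for full effect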
Sequence of ATP-dependent DNA helicase Q1 (Homo sapiens) (P46063 whole entry, looked up): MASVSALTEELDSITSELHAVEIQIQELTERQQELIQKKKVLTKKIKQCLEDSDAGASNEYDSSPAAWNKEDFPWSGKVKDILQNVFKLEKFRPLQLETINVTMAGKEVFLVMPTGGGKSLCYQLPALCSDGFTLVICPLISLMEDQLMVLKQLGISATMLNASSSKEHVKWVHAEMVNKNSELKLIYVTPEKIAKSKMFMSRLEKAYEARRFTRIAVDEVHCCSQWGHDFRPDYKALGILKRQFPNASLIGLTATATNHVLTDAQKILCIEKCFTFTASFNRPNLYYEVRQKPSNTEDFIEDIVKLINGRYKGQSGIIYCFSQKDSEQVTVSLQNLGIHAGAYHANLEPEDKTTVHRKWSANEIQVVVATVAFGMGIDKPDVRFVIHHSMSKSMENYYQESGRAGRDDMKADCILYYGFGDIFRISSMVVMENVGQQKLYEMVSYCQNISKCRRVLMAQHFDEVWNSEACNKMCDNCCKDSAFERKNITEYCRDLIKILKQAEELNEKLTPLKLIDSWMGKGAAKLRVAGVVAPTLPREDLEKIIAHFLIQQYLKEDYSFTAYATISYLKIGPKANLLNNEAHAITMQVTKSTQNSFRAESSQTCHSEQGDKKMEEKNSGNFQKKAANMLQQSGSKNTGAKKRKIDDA
Outline: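 RECQ1T1 50 nM; forked duplex (20 bp + 30-nt ss tails) 200 nM, ATP 2 mM final; pH 8.0, 2 mM MgCl2, 2.5 ug/ml poly(dI-dC); 15 min compound preincubation; discontinuous kinetic read over 2 h at RT.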

[25] = target: RecQ-like DNA helicase BLM (Homo sapiens) (UniProt P54132); assay: qHTS Validation Assay for Inhibitors of Bloom's syndrome helicase (BLM) (AID 2364);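 further: plate controls were DMSO vehicle for no effect and enzyme-free control for full effect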
Outline: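 Forked 20-bp duplex substrate (200 nM, TAMRA/BHQ-2) plus 2 mM ATP added after 15 min compound preincubation with 50 nM enzyme, pH 8.0, poly(dI-dC) 2.5 ug/ml. Strand separation followed by fluorescence (525/598 nm) over 2 h, normalized to enzyme-free and DMSO controls.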

[26] = Validation screen for small molecules that induce DNA re-replication in MCF 10A normal breast cells (AID 463097); further: 0% is about no effect; nearly all actives have a fitted effect of over 60% in size
Outline: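 DNA re-replication was detected as a rise in nuclei with elevated Hoechst fluorescence after a 48 hr compound exposure of MCF 10A cells at 37 C.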

[27] = Quantitative high throughput screen for delayed death inhibitors of the malarial parasite plastid, 48 hour incubation (AID 488752); further: on the % scale 0 is the no-effect control and ±100 the full control effect; nearly all actives have a fitted effect of over 65% in size
Outline: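 Luciferase-expressing P. falciparum in RBCs, 2% Hct, 0.1% parasitemia final; RPMI 1640 + 0.5% Albumax; 48 h, 37 C, 5% CO2; luminescence readout, signal drop = growth inhibition.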

[28] = target: M-phase phosphoprotein 8 (Homo sapiens) (UniProt Q99549); assay: qHTS Validation Assay for Inhibitors for MPP8 Chromodomain Interactions with Methylated Histone Tails (AID 488949); further: potency means the concentration at half of the fitted maximal effect; nearly all actives have a fitted effect of over 55% in size
Sequence of M-phase phosphoprotein 8 (Homo sapiens) (Q99549 whole entry, looked up): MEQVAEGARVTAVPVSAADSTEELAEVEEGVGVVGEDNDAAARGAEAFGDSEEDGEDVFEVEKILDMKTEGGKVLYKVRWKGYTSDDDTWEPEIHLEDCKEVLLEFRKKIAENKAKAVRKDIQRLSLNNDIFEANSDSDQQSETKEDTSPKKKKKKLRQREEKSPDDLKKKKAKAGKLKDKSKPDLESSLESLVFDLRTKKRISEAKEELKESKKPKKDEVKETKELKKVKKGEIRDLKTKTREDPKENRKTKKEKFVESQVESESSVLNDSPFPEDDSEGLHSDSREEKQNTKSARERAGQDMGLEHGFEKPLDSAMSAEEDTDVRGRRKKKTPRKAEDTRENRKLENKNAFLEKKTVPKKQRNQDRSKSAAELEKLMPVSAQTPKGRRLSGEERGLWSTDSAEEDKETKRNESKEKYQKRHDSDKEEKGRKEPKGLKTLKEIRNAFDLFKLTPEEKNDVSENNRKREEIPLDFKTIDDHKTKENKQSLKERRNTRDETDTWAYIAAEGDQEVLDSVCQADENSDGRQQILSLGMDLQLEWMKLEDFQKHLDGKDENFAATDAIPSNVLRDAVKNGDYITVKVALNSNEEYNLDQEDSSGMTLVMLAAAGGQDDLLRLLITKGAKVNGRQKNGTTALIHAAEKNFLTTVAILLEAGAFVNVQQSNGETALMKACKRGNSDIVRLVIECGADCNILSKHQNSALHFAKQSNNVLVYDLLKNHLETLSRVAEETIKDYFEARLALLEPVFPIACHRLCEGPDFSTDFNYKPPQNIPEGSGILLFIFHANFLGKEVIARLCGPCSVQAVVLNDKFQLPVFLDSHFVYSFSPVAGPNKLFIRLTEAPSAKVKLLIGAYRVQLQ
Outline: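 Disruption of the preformed MPP8–trimethyl-H3K9 peptide complex (both 50 nM, 30 min, RT) is measured after 30 min compound exposure, using AlphaScreen proximity beads; aurintricarboxylic acid titration serves as plate control.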

[29] = target: Transient receptor potential cation channel subfamily V member 1 (Homo sapiens) (UniProt Q8NER1); assay: HTS Assay for Compounds that Act as Enhancers of the Vanilloid Receptor 1 (AID 488979); further: 0% is about no effect
Sequence of Transient receptor potential cation channel subfamily V member 1 (Homo sapiens) (Q8NER1 whole entry, looked up): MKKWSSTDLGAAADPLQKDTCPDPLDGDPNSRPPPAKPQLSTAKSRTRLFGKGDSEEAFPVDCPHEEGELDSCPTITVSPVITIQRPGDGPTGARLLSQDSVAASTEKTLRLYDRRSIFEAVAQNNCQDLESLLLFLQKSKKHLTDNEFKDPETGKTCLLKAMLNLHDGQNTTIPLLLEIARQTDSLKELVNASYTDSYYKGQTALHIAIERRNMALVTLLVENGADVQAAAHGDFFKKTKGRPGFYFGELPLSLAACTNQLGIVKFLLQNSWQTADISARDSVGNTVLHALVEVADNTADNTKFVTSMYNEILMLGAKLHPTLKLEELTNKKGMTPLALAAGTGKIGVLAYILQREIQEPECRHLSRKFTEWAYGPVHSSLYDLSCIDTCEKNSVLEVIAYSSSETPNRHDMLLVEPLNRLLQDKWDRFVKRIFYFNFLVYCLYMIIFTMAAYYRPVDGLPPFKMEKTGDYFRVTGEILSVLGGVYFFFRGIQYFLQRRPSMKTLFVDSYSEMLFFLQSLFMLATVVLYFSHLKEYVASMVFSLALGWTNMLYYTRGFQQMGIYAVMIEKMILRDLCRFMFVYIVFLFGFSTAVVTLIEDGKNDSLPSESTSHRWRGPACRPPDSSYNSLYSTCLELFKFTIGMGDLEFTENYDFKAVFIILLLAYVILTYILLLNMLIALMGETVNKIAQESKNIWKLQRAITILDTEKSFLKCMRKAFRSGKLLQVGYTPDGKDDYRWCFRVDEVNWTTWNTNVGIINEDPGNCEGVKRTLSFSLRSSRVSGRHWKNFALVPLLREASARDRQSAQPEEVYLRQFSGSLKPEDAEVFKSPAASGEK
Outline: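 Calcium influx kinetics via Fluo-8 (480/520 nm) in TRPV1-expressing cells, 2000/well cultured overnight at 35.5C. Compound-alone read 3 min (agonist phase), followed by EC20 capsaicin challenge for 2 min (enhancer phase).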

[30] = target: Thyrotropin receptor (Homo sapiens) (UniProt P16473); assay: qHTS Assay for Antagonists of the Thyroid Stimulating Hormone Receptor (AID 488980); further: 0% is about no effect
Outline: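 Cells expressing human TSHR (HEK293) are dispensed in HBSS/HEPES containing 70 uM RO 20-1724, compound is added, then TSH at EC80 (4 nM final). Antibody in lysis buffer follows, 30 minutes at room temperature before HTRF detection.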

[31] = target: Thyrotropin-releasing hormone receptor (Homo sapiens) (UniProt P34981); assay: qHTS for Small Molecule Agonists and Allosteric Enhancers of Human TRH Receptor: Validation Screen for Agonists (AID 493127;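 active means calcium activation more than 3 SD above the typical response in the agonist read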;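 further: intracellular calcium rise by fluo-8 fluorescence before TRH EC20 addition; 0% is about no effect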); details: TRH receptor agonist cell assay; at 2 µM; active compounds read high
Sequence of Thyrotropin-releasing hormone receptor (Homo sapiens) (P34981 whole entry, looked up): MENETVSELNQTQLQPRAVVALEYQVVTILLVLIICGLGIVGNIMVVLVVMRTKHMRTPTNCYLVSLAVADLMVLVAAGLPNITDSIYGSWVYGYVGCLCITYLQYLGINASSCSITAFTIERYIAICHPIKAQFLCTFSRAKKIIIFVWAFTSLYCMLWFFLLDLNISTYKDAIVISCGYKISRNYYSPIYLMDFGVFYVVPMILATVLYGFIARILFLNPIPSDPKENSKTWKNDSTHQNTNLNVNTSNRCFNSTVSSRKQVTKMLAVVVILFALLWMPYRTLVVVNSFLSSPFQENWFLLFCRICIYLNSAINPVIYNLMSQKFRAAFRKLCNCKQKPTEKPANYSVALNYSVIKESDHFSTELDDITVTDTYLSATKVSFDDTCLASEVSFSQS
Outline: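 Read-out: intracellular calcium release measured kinetically by FDSS (fluo-8, ex 480/em 530 nm), 1 reading/s after a 10-cycle baseline. TRHR cells, 2000/well, cultured 18 h at 33.5C, dye-loaded at room temp. Compound-evoked positive calcium signal flags agonists.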

[32] = target: Galactokinase (Homo sapiens) (UniProt P51570); assay: qHTS Validation Assay for Inhibitors of Human Galactokinase (GALK) (AID 493189); further: 0% is about no effect
Sequence of Galactokinase (Homo sapiens) (P51570 whole entry, looked up): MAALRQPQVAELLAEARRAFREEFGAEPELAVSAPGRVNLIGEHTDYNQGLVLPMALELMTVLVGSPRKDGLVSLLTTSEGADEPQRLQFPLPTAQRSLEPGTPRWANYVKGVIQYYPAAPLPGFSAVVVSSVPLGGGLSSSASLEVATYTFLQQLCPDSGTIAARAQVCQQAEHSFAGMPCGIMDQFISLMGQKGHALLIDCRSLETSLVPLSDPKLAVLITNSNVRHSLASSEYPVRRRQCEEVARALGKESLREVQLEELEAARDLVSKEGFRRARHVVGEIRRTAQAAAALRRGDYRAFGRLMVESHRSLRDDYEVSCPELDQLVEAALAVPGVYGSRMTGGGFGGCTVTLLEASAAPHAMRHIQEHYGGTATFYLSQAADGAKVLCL
Outline: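 Compounds were pin-transferred into ATP buffer, then GALK-galactose mix was added (final 5 nM enzyme, 100 uM galactose, 35 uM ATP). After 1 h at room temperature, remaining ATP was measured luminescently.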

[33] = Validation screen for small molecules that induce DNA re-replication in SW480 colon adenocarcinoma cells (AID 504364); further: 0% is about no effect
Outline: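 Read-out: total Hoechst intensity of nuclei by fluorescence scanning imager; hits raise the fraction of nuclei with elevated DNA content. Cells received compound for 48 hr at 37 C before a 40 min stain.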

[34] = target: DNA dC->dU-editing enzyme APOBEC-3G (Homo sapiens) (UniProt Q9HC16); assay: qHTS for inhibitors of Vif-A3G interactions: Validation (AID 588379); further: 0% is about no effect
Outline: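 Yellow fluorescence (Ex 488, Em 500-530) of Vif-coexpressing HeLa A3G-eYFP cells, scanned by Acumen cytometer, reports blocked A3G degradation. Cells plated at 700/well overnight at 37 deg C before compound addition, then a further overnight compound incubation at 37 deg C.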

[35] = system: Zika virus NS2B-NS3 protease; assay: Primary screen GU AMC qHTS for Zika virus inhibitors (AID 1347154);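 further: 0% = no-inhibitor control and -100% = no-enzyme control; nearly all actives have a fitted effect of over 70% in size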
Outline: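 Fluorogenic AMC-substrate cleavage by noncovalent NS2B-NS3 protease complex (25 nM, pH 8.0 Tris buffer with Tween 20) followed for 15 minutes at room temperature (~20% conversion). Percent inhibition from ex340/em450 signal change, fitted by 4-parameter Hill equation.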

[36] = Primary qHTS for small molecule stabilizers of the endoplasmic reticulum resident proteome: Secreted ER Calcium Modulated Protein (SERCaMP) assay (AID 1508630); further: on the % scale 0 is the no-effect control and ±100 the full control effect
Outline: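 The SH-SY5Y reporter protocol was run at 3 concentrations up to 38.3 uM (primary) or 11 concentrations (follow-up): 16 h compound, 100 nM thapsigargin for 4 h, then extracellular luciferase luminescence.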

CN(C)CCCCSC(=N)N
inactive: activity change, negative = inhibition [1] 1.82% | activity change, negative = inhibition [2] 1.09% | activity, negative = inhibition [3] -29.5% | Potency [4] > 46 µM | Potency [5] > 46 µM | Potency [6] | Potency [7] | outcome [8] | outcome [9] | outcome [10] | outcome [11] | outcome [12] | Potency [13] | Potency [14] | Potency [15] | Potency [16] | Potency [17] | Potency [18] | Potency [19] | Potency [20] | Potency [21] | outcome [22] | outcome [23] | Potency [24] | Potency [25] | Potency [26] | Potency [27] | outcome [29] | outcome [30] | activation [31] 1.19% | outcome [32] | outcome [33] | Potency [34] | Potency [35] | Potency [36]
active: Potency [28] 50.1 µM
